Pf Dd2 growth – P. falciparum Dd2 growth inhibitors, primary screen, SYBR Green fluorescence, single dose replicates | AID 1159554, 2015 | activity change, % at 10 µM | actives 2.3% (n = 94,000) | 72 h; hits give low values; in the data active = activity change below about -80%; inconclusive = no clear call, values can overlap the other calls
T cruzi growth-1 – T. cruzi intracellular proliferation inhibitors, primary screen, cell-based, beta-gal Tulahuen parasites, NIH3T3 host, luminescence. inhibition, % at 8.34 µM. actives 5.9% (n = 77,000). AID 624255, 2012. T. cruzi beta-gal in NIH3T3, GalScreen luminescence, 90 h;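 active = mean inhibition above about 93%, with at least 55% of replicates each passing it, limit read from the data, passing the limit was not always enough; inconclusive = only one of those two conditions holds; inactive = neither condition holds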
C diff growth – C. difficile growth inhibitors, primary screen, HTS. Clostridium difficile clinical isolate growth, OD600, 24 h; hits give low values. actives 0.25% (n = 86,000). growth activity, negative = inhibition, % at 16 µg/mL (by protocol);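 active = mean growth activity at or below -80% and every replicate also at or below -80%; inconclusive = mean at or below -80% but some replicate above -80%; inactive = mean growth activity above -80%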
T cruzi growth-2 – T. cruzi intracellular proliferation inhibitors, confirmation, cell-based, NIH3T3 host, beta-gal parasite, luminescence, cherry-pick; shares compounds with T cruzi growth-1; T. cruzi beta-gal in NIH3T3, GalScreen luminescence, 90 h; inhibition, % at 8.35 µM; actives 72% (n = 5,600); AID 651739, 2012;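 active = mean replicate inhibition above about 95% and at least 55% of replicates individually reaching it, limit read from the data; inconclusive = only one of the two criteria is met; inactive = neither criterion is met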
T cruzi growth-3 – inhibitors of intracellular T. cruzi replication, confirmation, NIH3T3 host cells, beta-gal parasites, cherry-pick, set 2; shares compounds with T cruzi growth-1; T. cruzi beta-gal in NIH3T3, GalScreen luminescence, 90 h; inhibition, % at 2.09 µM; actives 21% (n = 5,600); AID 651740, 2012;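 active = mean inhibition above about 95%, with at least 55% of replicates also reaching it, limit read from the data; inconclusive = meets just one of the two conditions; inactive = meets neither condition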
NIH3T3 tox – cytotoxicity in mouse NIH/3T3 fibroblasts, confirmation, cytotoxicity control for T. cruzi proliferation inhibitor project, cell-based, cherry-pick, single point | shares compounds with T cruzi growth-1 | actives 14% (n = 5,600) | NIH/3T3 viability, CellTiter-Glo ATP luminescence, 90 h | cytotoxicity (signal decrease), % at 8.35 µM;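 active = mean signal decrease across replicates above about 35% based on untreated-well scatter, with enough replicates individually passing, limit read from the data; inconclusive = no rule stated though some were filed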
3T3 cytotox 2 – NIH/3T3 fibroblast cytotoxicity, confirmation, cytotoxicity control, cell-based, cherry-pick, single point, set 2 | NIH/3T3 viability, CellTiter-Glo ATP luminescence, 90 h | inhibition, % at 24.9 µM | AID 651744, 2012 | shares compounds with T cruzi growth-1 | actives 56% (n = 5,600);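 active = mean loss of cell viability signal at or above a set limit, and enough replicates individually reaching it; inconclusive = meets only the mean limit or only the replicate share; inactive = meets neither condition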
A number is an active result; - = inactive; ? = inconclusive; . = not tested or not shown. Most compounds without a hit are left out; they make up all but 6.7% or so of the library.

SMILES	Pf Dd2 growth	T cruzi growth-1	C diff growth	T cruzi growth-2	T cruzi growth-3	NIH3T3 tox	3T3 cytotox 2
C[C@@H]1CCCCO[C@H](CN(C)C(=O)Nc2cccc3ccccc23)[C@H](C)CN([C@@H](C)CO)C(=O)c2cc(N(C)C)ccc2O1	-	-	-	.	.	.	.
O=S(=O)(c1ccc(F)cc1)N1CCCCN2[C@H](CO)[C@H](c3ccc(C#CC4CC4)cc3)[C@H]2C1	-	101	-	104	-	43	105
O=C(c1cccc(F)c1)N1CC[C@@H]2[C@H](CO)Nc3ccc(C#Cc4cccc(F)c4)cc3[C@@H]21	-	-	-	.	.	.	.
CS(=O)(=O)N1CC(=O)N2[C@H](CO)[C@@H](c3ccc(Br)cc3)[C@@H]2C1	-	.	-	.	.	.	.
Cc1ccccc1S(=O)(=O)N1CCCCN2[C@@H](CO)[C@H](c3ccc(-c4cncnc4)cc3)[C@@H]2C1	-	116.7	-	-	-	-	?
O=C(c1cnccn1)N1CC[C@@H]2[C@H](CO)Nc3ccc(-c4ccccc4F)cc3[C@@H]21	-	-	-	.	.	.	.
C[C@H](CO)N1C[C@H](C)[C@@H](CN(C)C(=O)Cc2ccccc2)OCCCC[C@H](C)Oc2ccc(NS(=O)(=O)c3ccc(F)cc3)cc2C1=O	-	-	-	.	.	.	.
C[C@H]1CN([C@@H](C)CO)C(=O)Cc2cc(NS(=O)(=O)c3cn(C)cn3)ccc2O[C@@H]1CN(C)Cc1ccc(C(=O)Nc2ccccc2N)cc1	-	-	-	.	.	.	.
O=C(C[C@@H]1C[C@@H]2c3cc(NC(=O)c4ccc5c(c4)OCO5)ccc3O[C@@H]2[C@H](CO)O1)NCc1ccc(Oc2ccccc2)cc1	-	-	-	.	.	.	.
COc1ccccc1C#Cc1ccc([C@H]2[C@H](CO)N3CCCCN(S(C)(=O)=O)C[C@@H]23)cc1	-	?	-	106	-	39	70
C[C@H](CO)N1C[C@H](C)[C@@H](CN(C)S(=O)(=O)c2cccc(F)c2)Oc2ncc(C#CC3CCCCC3)cc2C1=O	-	.	-	.	.	.	.
C[C@@H]1CN([C@H](C)CO)C(=O)c2cc(C#CCN(C)C)cnc2O[C@H]1CN(C)Cc1ccccc1F	-	101	-	-	-	-	-
O=C(C1CCCC1)N1CCCCN2[C@@H](CO)[C@H](c3ccc(C#CC4CC4)cc3)[C@@H]2C1	-	121	-	110	-	40	82
CN1c2ccc(-c3ccc(C#N)cc3)cc2[C@H]2[C@H](CCN2S(=O)(=O)c2ccc(F)cc2)[C@@H]1CO	-	-	-	.	.	.	.
Cc1noc(C)c1S(=O)(=O)N(C)C[C@@H]1OCCCC[C@@H](C)Oc2ccc(NC(=O)Nc3cccc4ccccc34)cc2C(=O)N([C@@H](C)CO)C[C@H]1C	-	104	-	-	-	-	-
N#C[C@H]1[C@H](c2ccc(C#Cc3cccc(F)c3)cc2)[C@@H](CO)N1C(=O)C1CCOCC1	-	-	-	.	.	.	.
COc1ccc(C#Cc2ccc([C@@H]3[C@@H](CO)N4CCCCN(C(=O)c5ccncc5)C[C@H]34)cc2)cc1	-	112.3	-	106.9	-	45.4	103.1
C[C@@H]1CN([C@H](C)CO)S(=O)(=O)c2ccc(-c3ccccc3F)cc2O[C@@H]1CN(C)Cc1ccncc1	-	110	-	101	-	35	77
CO[C@@H]1CN(C)C(=O)c2ccc(NC(=O)c3ccc4c(c3)OCO4)cc2OC[C@@H](C)N(CC2CC2)C[C@@H]1C	-	.	.	.	.	.	.
COc1ccc(C#Cc2ccc([C@H]3[C@@H](CO)N4CCCCN(C(=O)Nc5ccc(F)cc5)C[C@@H]34)cc2)cc1	-	107	-	104	104	-	-
COc1ccc(CN(C)C[C@H]2OCCCC[C@@H](C)Oc3ccc(NC(=O)Nc4ccc(OC)cc4)cc3C(=O)N([C@H](C)CO)C[C@@H]2C)cc1	-	-	.	.	.	.	.
COc1ccc(NC(=O)N(C)C[C@@H]2Oc3ncc(-c4cccnc4)cc3C(=O)N([C@@H](C)CO)C[C@H]2C)cc1	-	-	-	.	.	.	.

Screens from PubChem BioAssay.
